The source of these data is paper PMC12820563, “FoxP3 forms a head-to-head dimer in vivo and stabilizes its multimerization on adjacent microsatellites”.

Whole data set: some 16,000 sequences, median “rpm ratio (pull-down/input)” near 0.94, cut for the highest 2% near 1.7. The list comes from a sample in which the highest values are over-represented; it also holds similar and randomly drawn sequences.

The experiment concerns the target T1, MBP-FoxP1dN (Mus musculus, UniProt P58462 326-579).
T1 sequence: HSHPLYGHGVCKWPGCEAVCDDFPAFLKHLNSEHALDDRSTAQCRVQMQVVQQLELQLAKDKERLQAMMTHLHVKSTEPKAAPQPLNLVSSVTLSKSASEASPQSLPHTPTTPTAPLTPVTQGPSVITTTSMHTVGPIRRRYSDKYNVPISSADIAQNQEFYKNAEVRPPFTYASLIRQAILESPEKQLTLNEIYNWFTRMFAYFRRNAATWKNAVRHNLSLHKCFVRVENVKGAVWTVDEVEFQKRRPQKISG
Put plainly: PD-seq (MBP pull-down with sequencing); 20 mM Tris-HCl pH 7.5, 100 mM NaCl, 1.5 mM MgCl2, 0.4 uM protein, 0.1 uM dsDNA library, 30 min, room temperature, amylose pull-down; high values mean tight binding. To be noted: protein: recombinant; tags: His6-MBP; chain copies: 2; dsDNA, one strand shown. In outline: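 A degenerate double-stranded DNA library, filled in with Klenow, was added at 0.1 µM to 0.4 µM His6-MBP-tagged mouse FoxP3 or FoxP1 fragment lacking the N-terminus, expressed in E. coli. Incubation lasted 30 min at room temperature in Tris pH 7.5 buffer with NaCl and MgCl2, after which complexes were collected on amylose resin, washed three times, digested with proteinase K to free the DNA, barcoded by PCR and sequenced by Illumina. Binding is the pooled-replicate reads-per-million enrichment of pull-down over input.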
Turning to “GATGATTGTTCTCCCAGCTGATGAATTCCCGCTTTCGAGTAAACAAATTTTCCTAATCTTTCTGTTCAAGCGCCATCTAC”, the binding signal was 0.937 RPM ratio (pull-down/input).

Turning to “GATGATTGTTCTCCCAGCTGATGAATTATGTAAATCGAGTAAACAAATTTTCCTAATCTTTCTGTTCAAGCGCCATCTAC”, the binding signal is 1.47 RPM ratio (pull-down/input).

In the case of “GATGATTGTTCTCCCAGCTGATGAATTTCGCATGTCGAGTAAACAAATTTTCCTAATCTTTCTGTTCAAGCGCCATCTAC”, the binding signal was 0.944 RPM ratio (pull-down/input).

As to “GATGATTGTTCTCCCAGCTGATGAATTTTGTCTGTCGAGTAAACAAATTTTCCTAATCTTTCTGTTCAAGCGCCATCTAC”, the binding signal was 1.02 RPM ratio (pull-down/input).

In the case of “GATGATTGTTCTCCCAGCTGATGAATTCTGAACATCGAGTAAACAAATTTTCCTAATCTTTCTGTTCAAGCGCCATCTAC”, the binding signal was 0.898 RPM ratio (pull-down/input).

For the sequence “GATGATTGTTCTCCCAGCTGATGAATTCTTTGTCTCGAGTAAACAAATTTTCCTAATCTTTCTGTTCAAGCGCCATCTAC”, the binding signal was 0.931 RPM ratio (pull-down/input).

Take “GATGATTGTTCTCCCAGCTGATGAATTTATGTGATCGAGTAAACAAATTTTCCTAATCTTTCTGTTCAAGCGCCATCTAC”: the binding signal is 1.21 RPM ratio (pull-down/input).

In the case of “GATGATTGTTCTCCCAGCTGATGAATTCTTGTTATCGAGTAAACAAATTTTCCTAATCTTTCTGTTCAAGCGCCATCTAC”, the binding signal was 2.09 RPM ratio (pull-down/input).

Turning to “GATGATTGTTCTCCCAGCTGATGAATTCCAACTTTCGAGTAAACAAATTTTCCTAATCTTTCTGTTCAAGCGCCATCTAC”, the binding signal is 0.884 RPM ratio (pull-down/input).

As to “GATGATTGTTCTCCCAGCTGATGAATTCTTTTGGTCGAGTAAACAAATTTTCCTAATCTTTCTGTTCAAGCGCCATCTAC”, the binding signal was 1 RPM ratio (pull-down/input).

In the case of “GATGATTGTTCTCCCAGCTGATGAATTGTTTCCCTCGAGTAAACAAATTTTCCTAATCTTTCTGTTCAAGCGCCATCTAC”, the binding signal is 1.41 RPM ratio (pull-down/input).

Take “GATGATTGTTCTCCCAGCTGATGAATTGAACGTCTCGAGTAAACAAATTTTCCTAATCTTTCTGTTCAAGCGCCATCTAC”: the binding signal was 0.787 RPM ratio (pull-down/input).

Turning to “GATGATTGTTCTCCCAGCTGATGAATTGTTGTTTTCGAGTAAACAAATTTTCCTAATCTTTCTGTTCAAGCGCCATCTAC”, the binding signal is 3.52 RPM ratio (pull-down/input).

Regarding “GATGATTGTTCTCCCAGCTGATGAATTTAGGAGATCGAGTAAACAAATTTTCCTAATCTTTCTGTTCAAGCGCCATCTAC”, the binding signal is 0.968 RPM ratio (pull-down/input).

With “GATGATTGTTCTCCCAGCTGATGAATTATTTTGGTCGAGTAAACAAATTTTCCTAATCTTTCTGTTCAAGCGCCATCTAC”, the binding signal is 1.35 RPM ratio (pull-down/input).

On to “GATGATTGTTCTCCCAGCTGATGAATTGATTATATCGAGTAAACAAATTTTCCTAATCTTTCTGTTCAAGCGCCATCTAC”, for which the binding signal was 1.26 RPM ratio (pull-down/input).

As for “GATGATTGTTCTCCCAGCTGATGAATTCCCCAGGTCGAGTAAACAAATTTTCCTAATCTTTCTGTTCAAGCGCCATCTAC”, the binding signal was 0.743 RPM ratio (pull-down/input).

“GATGATTGTTCTCCCAGCTGATGAATTACAATAATCGAGTAAACAAATTTTCCTAATCTTTCTGTTCAAGCGCCATCTAC”: the binding signal was 1.83 RPM ratio (pull-down/input).

“GATGATTGTTCTCCCAGCTGATGAATTCCTCAAGTCGAGTAAACAAATTTTCCTAATCTTTCTGTTCAAGCGCCATCTAC”: the binding signal is 0.819 RPM ratio (pull-down/input).

As to “GATGATTGTTCTCCCAGCTGATGAATTATGACTGTCGAGTAAACAAATTTTCCTAATCTTTCTGTTCAAGCGCCATCTAC”, the binding signal is 0.934 RPM ratio (pull-down/input).

As to “GATGATTGTTCTCCCAGCTGATGAATTTATATCATCGAGTAAACAAATTTTCCTAATCTTTCTGTTCAAGCGCCATCTAC”, the binding signal was 1.27 RPM ratio (pull-down/input).

As for “GATGATTGTTCTCCCAGCTGATGAATTCGTCTTGTCGAGTAAACAAATTTTCCTAATCTTTCTGTTCAAGCGCCATCTAC”, the binding signal was 0.827 RPM ratio (pull-down/input).

For “GATGATTGTTCTCCCAGCTGATGAATTGATGTGTTCGAGTAAACAAATTTTCCTAATCTTTCTGTTCAAGCGCCATCTAC”, the binding signal is 1.5 RPM ratio (pull-down/input).

As to “GATGATTGTTCTCCCAGCTGATGAATTGTGTGCCTCGAGTAAACAAATTTTCCTAATCTTTCTGTTCAAGCGCCATCTAC”, the binding signal was 1.14 RPM ratio (pull-down/input).

In the case of “GATGATTGTTCTCCCAGCTGATGAATTGACACAATCGAGTAAACAAATTTTCCTAATCTTTCTGTTCAAGCGCCATCTAC”, the binding signal was 1.75 RPM ratio (pull-down/input).

As to “GATGATTGTTCTCCCAGCTGATGAATTACATAAATCGAGTAAACAAATTTTCCTAATCTTTCTGTTCAAGCGCCATCTAC”, the binding signal was 1.64 RPM ratio (pull-down/input).

Regarding “GATGATTGTTCTCCCAGCTGATGAATTTGAGTGATCGAGTAAACAAATTTTCCTAATCTTTCTGTTCAAGCGCCATCTAC”, the binding signal is 0.906 RPM ratio (pull-down/input).

Regarding “GATGATTGTTCTCCCAGCTGATGAATTGCATTGTTCGAGTAAACAAATTTTCCTAATCTTTCTGTTCAAGCGCCATCTAC”, the binding signal is 1.43 RPM ratio (pull-down/input).

For the sequence “GATGATTGTTCTCCCAGCTGATGAATTGTGTTGTTCGAGTAAACAAATTTTCCTAATCTTTCTGTTCAAGCGCCATCTAC”, the binding signal was 2.69 RPM ratio (pull-down/input).

In the case of “GATGATTGTTCTCCCAGCTGATGAATTTACATAATCGAGTAAACAAATTTTCCTAATCTTTCTGTTCAAGCGCCATCTAC”, the binding signal is 1.76 RPM ratio (pull-down/input).

For the sequence “GATGATTGTTCTCCCAGCTGATGAATTTATTATCTCGAGTAAACAAATTTTCCTAATCTTTCTGTTCAAGCGCCATCTAC”, the binding signal was 1.41 RPM ratio (pull-down/input).

For “GATGATTGTTCTCCCAGCTGATGAATTAGTGTTATCGAGTAAACAAATTTTCCTAATCTTTCTGTTCAAGCGCCATCTAC”, the binding signal was 1.8 RPM ratio (pull-down/input).

As for “GATGATTGTTCTCCCAGCTGATGAATTCATCCACTCGAGTAAACAAATTTTCCTAATCTTTCTGTTCAAGCGCCATCTAC”, the binding signal is 0.832 RPM ratio (pull-down/input).

As for “GATGATTGTTCTCCCAGCTGATGAATTTCTTTGCTCGAGTAAACAAATTTTCCTAATCTTTCTGTTCAAGCGCCATCTAC”, the binding signal was 0.931 RPM ratio (pull-down/input).

As for “GATGATTGTTCTCCCAGCTGATGAATTCCTGATTTCGAGTAAACAAATTTTCCTAATCTTTCTGTTCAAGCGCCATCTAC”, the binding signal is 1.02 RPM ratio (pull-down/input).

On to “GATGATTGTTCTCCCAGCTGATGAATTAAGGTGCTCGAGTAAACAAATTTTCCTAATCTTTCTGTTCAAGCGCCATCTAC”, for which the binding signal was 0.849 RPM ratio (pull-down/input).

For the sequence “GATGATTGTTCTCCCAGCTGATGAATTATATTTGTCGAGTAAACAAATTTTCCTAATCTTTCTGTTCAAGCGCCATCTAC”, the binding signal was 2.29 RPM ratio (pull-down/input).

Regarding “GATGATTGTTCTCCCAGCTGATGAATTGTATATCTCGAGTAAACAAATTTTCCTAATCTTTCTGTTCAAGCGCCATCTAC”, the binding signal was 1.36 RPM ratio (pull-down/input).

In the case of “GATGATTGTTCTCCCAGCTGATGAATTGAAAACATCGAGTAAACAAATTTTCCTAATCTTTCTGTTCAAGCGCCATCTAC”, the binding signal was 1.8 RPM ratio (pull-down/input).

For the sequence “GATGATTGTTCTCCCAGCTGATGAATTGGTTGTTTCGAGTAAACAAATTTTCCTAATCTTTCTGTTCAAGCGCCATCTAC”, the binding signal was 1.45 RPM ratio (pull-down/input).

With “GATGATTGTTCTCCCAGCTGATGAATTATTTCTTTCGAGTAAACAAATTTTCCTAATCTTTCTGTTCAAGCGCCATCTAC”, the binding signal was 1.17 RPM ratio (pull-down/input).
